The values that follow come from PubChem BioAssay AID2544 (Sanford-Burnham Center for Chemical Genomics, 2010).

Out of some 330,000 compounds screened, about 390 (0.12%) were called active. The list comes from a sample in which actives are over-represented; it also holds similar structures and randomly drawn compounds. Values without a mark were called inactive.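 How the source made its calls: active means inhibition reaching a set limit with compound at 10 µM in the primary screen (cut at about 35% in these data); inactive means the rest.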

In the assay the target is Intestinal-type alkaline phosphatase (Homo sapiens) (UniProt P09923). Briefly: blockers of intestinal alkaline phosphatase activity – biochemical, luminescence, uHTS, primary screen (AID 2544).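 Further: plate controls were DMSO wells with enzyme for no effect and no-enzyme buffer wells for full effect.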 The following applies: purified IAP, CDP-Star luminescence, 30 min; at 10 µM; stronger effect = higher value.
Intestinal-type alkaline phosphatase (Homo sapiens), sequence (P09923 whole entry, looked up): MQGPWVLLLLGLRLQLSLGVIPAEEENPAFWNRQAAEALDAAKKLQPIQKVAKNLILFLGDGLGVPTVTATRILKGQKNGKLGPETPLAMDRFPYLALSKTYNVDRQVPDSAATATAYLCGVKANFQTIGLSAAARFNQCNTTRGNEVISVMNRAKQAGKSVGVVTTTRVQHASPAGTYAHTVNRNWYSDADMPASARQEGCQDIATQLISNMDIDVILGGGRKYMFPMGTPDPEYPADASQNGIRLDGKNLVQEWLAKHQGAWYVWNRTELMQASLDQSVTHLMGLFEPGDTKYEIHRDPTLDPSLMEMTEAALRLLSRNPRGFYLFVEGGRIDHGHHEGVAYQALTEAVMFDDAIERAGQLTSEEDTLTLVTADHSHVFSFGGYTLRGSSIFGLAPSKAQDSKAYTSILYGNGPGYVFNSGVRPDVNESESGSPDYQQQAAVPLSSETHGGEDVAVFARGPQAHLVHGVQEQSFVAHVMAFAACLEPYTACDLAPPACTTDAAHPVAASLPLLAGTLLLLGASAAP
As usually defined, the inhibition is the drop in the measured response relative to a control, in per cent. As to `CCOC(=O)c1ccc(NC(=O)CCn2c(=O)oc3ccccc32)cc1`, the inhibition is -9.6%.

Take `C/C(Cc1ccccc1)=N\NC(=O)CNC(=O)c1ccc2c(c1)OCCO2`: the inhibition was 1.8%. Consider `COc1ccc(Nc2cc(=O)n(-c3ccccc3)c3c2c(=O)n(C)c(=O)n3C)cc1`, for which the inhibition was 3.3%.

For the compound `CS(=O)(=O)c1sc(C(=O)NC(=S)Nc2ccc(OC(F)(F)F)cc2)c2c1C=CCC2`, the inhibition was -34.5%.

In the case of `COC(=O)c1cc2c(ccn2C)n1C`, the inhibition was 15.7%. With `Cc1c(NC(=O)CN2C(=O)C(=O)N(Cc3ccccc3)C2=O)c(=O)n(-c2ccccc2)n1C`, the inhibition was 8.1%.

As to `O=C(CNC(=O)c1cc(=O)[nH]c2ccccc12)Nc1ccc(F)c(F)c1`, the inhibition is -5.1%. The result for `CC1CCCCC1NC(=O)c1cn(C)c2ccc(S(=O)(=O)N3CCOCC3)cc2c1=O` (stereo not given) reads -21.4%; that for `CC(NCCc1ccc(S(N)(=O)=O)cc1)C(=O)NCc1ccccc1` (stereo not given), 8.3%; that for `COc1cccc(/C=C2/SC(=S)N(CC(=O)NC3C=CS(=O)(=O)C3)C2=O)c1` (stereo not given), -52%. For the compound `O=C(CC(Cc1ccccc1)C(=O)O)NCCc1ccc2c(c1)OCO2` (stereo not given), the inhibition was -65.3%.

As for `CCOC(=O)c1cc2c(nc1NC(=S)Nc1ccccc1)CC(C)(CC)OC2` (stereo not given), the inhibition is -6.3%. On to `CCCC(C(=O)NCc1ccco1)N(C(=O)CNS(=O)(=O)c1ccccc1)C1CCCC1` (stereo not given), for which the inhibition was -14.9%.

Consider `CCOCCCN(C(=O)Cn1nnc(-c2ccc(OC)c(OC)c2)n1)C(CC)C(=O)NC1CCCC1` (stereo not given), for which the inhibition is -21.9%. Take `Cc1ccc(Cn2c(=N)c(S(=O)(=O)c3ccc(C)cc3)cc3c(=O)n4ccccc4nc32)cc1`: the inhibition was -7.4%. Regarding `Cc1ccc(N=C2SCCCN2C(=O)c2cccc(N3C(=O)CCC3=O)c2)cc1Cl`, the inhibition was -21.5%.

As to `N#C/C(=C\c1ccc(O)c(O)c1)C(=O)NCc1ccccc1`, the inhibition is 37.4% (active).

In the case of `CC1C(=O)C(C)C(c2ccc(O)cc2)NC1c1ccc(O)cc1` (stereo not given), the inhibition is 4.6%. With `Cc1c(C(=O)OC(C)C)sc(NC(=O)c2cccnc2)c1C#N`, the inhibition is -1.7%. `CCNC(=S)N(CCc1c(C)[nH]c2ccc(C)cc12)Cc1ccco1`: the inhibition was 3.7%. The same measure for `COc1cccc(-n2c(=O)c3c(C)c(C(=O)N(C)C)sc3n(CC(=O)NCCc3ccc(OC)c(OC)c3)c2=O)c1`: -1.6%; for `COCCNC(=O)/C(C#N)=C/c1nc(N(C)C)n(-c2ccc(F)cc2)c1Cl`: 8.4%. Take `Cc1nc(-c2ccc(F)cc2)c(CC(=O)Nc2cc(S(=O)(=O)N3CCCCC3)ccc2C)s1`: the inhibition was -13.3%. The result for `Cc1ccc2c(c1)nnc1nnc(SCC(=O)O)n12` reads 36.1% (active); that for `Cc1c(Cl)cccc1NC(=O)[C@@]1(CC(=O)O)CC(/C=C/c2ccccc2)=NO1`, 11%. Turning to `CN1/C(=c2/s/c(=C3/C(=O)N(c4ccccc4)NC3=Nc3ccccc3)n(C)c2=O)C(C)(C)c2ccccc21`, the inhibition is 35% (active). The same measure for `Cc1cc(C)c2c(Cn3ccnc3)cc(=O)oc2c1`: -7%; for `COc1cccc(CNS(=O)(=O)c2ccc3c(c2)N(C(C)=O)CCS3)c1`: 38.6% (active). The result for `O=C(/C=C/c1cccc(C(F)(F)F)c1)N1CCN(c2ccccn2)CC1` reads -1.3%; that for `CC(Sc1cccc[n+]1[O-])C(=O)Nc1cccc(S(=O)(=O)N2CCOCC2)c1` (stereo not given), -16.4%; that for `Cc1c(C=O)c2ccccn2c1C(=O)c1ccncc1`, 35.9% (active).

Take `CC(C)(C)OC(=O)N1CCC(NC(=O)c2[nH]cnc2C(=O)N[C@@H](Cc2ccccc2)C(=O)OCc2ccccc2)CC1`: the inhibition is -35.2%. For `C[N+]1(CCNC(=O)/C=N/O)CCCCC1`, the inhibition is -34.9%. With `Cc1cc(C)c2c(n1)sc1c(=O)n(-c3ccccc3)c(=O)[nH]c12`, the inhibition was 5.6%.

For `O=C(CCN1C(=O)c2ccccc2C1=O)NCCN1CCOCC1`, the inhibition is -14.9%. As to `Cc1ccc(NC(=O)COC(=O)C2C3CC4OC(=O)C2C4C3)cc1Cl` (stereo not given), the inhibition is 5.1%.

`COc1cccc(CNS(=O)(=O)c2ccc3c(c2)CC(C)N3C(=O)C2CCC2)c1` (stereo not given): the inhibition is 4.9%. The same measure for `Cc1ccc(OCCNC(=O)CNC(=O)c2ccc(C)c(C)c2)cc1`: -7.8%; for `CSc1ccc(CNC(=O)c2ccc(NC(=O)C3=CSCCO3)cc2)cc1`: 17.2%; for `COc1c(O)cc2oc(-c3ccc(O)c(O)c3)cc(=O)c2c1O`: 40.1% (active). The same measure for `O=C(CSc1nnc(CNC(=O)c2ccc(F)cc2)o1)Nc1ccc2c(c1)OCO2`: -13.1%; for `Cc1ccc(S(=O)(=O)CCC(=O)OCC(=O)N(C)C2CCS(=O)(=O)C2)cc1` (stereo not given): -12.8%.

Take `Cc1cc(C)c(SCCc2ccncc2)c(C)c1`: the inhibition was -12.6%. The result for `Cc1cc(Cl)c2oc(C(=O)N3CCC(O)(c4ccccc4)CC3)c(C)c2c1` reads -10.6%; that for `Cc1ccc2cccc(S(=O)(=O)N3CCN(c4ccccc4F)CC3)c2n1`, 22.1%; that for `CCN(Cc1ccccc1)S(=O)(=O)c1cc(C(=O)O)ccc1OC`, -17.1%. Regarding `Cc1ccc2occ(/C=N/NC(=O)c3ccccc3C)c(=O)c2c1`, the inhibition is 13%. The result for `Cc1sc2ncn(CC(=O)NCCN(C)C)c(=O)c2c1S(=O)(=O)N1CCC(C)CC1` reads 10.2%. On to `Cc1ccc(CN2CCN(Cc3cccc(C)n3)CC2CCO)cc1` (stereo not given), for which the inhibition is 4.3%.

`COc1ccc(-c2nc3cc(C)ccn3c2NC2CCCCC2)cc1SC1CCCCC1`: the inhibition was 18.9%. `NC(=O)c1nsc(C(=O)N(CC(=O)NCc2ccc(F)cc2)Cc2ccco2)c1N`: the inhibition is -10.8%. In the case of `COC(=O)c1ccc(COC(=O)c2cnccn2)cc1`, the inhibition was 21.3%. For the compound `CC1(C)O[C@@H]2[C@H](O1)[C@@H](COS(=O)(=O)O)O[C@H]2n1cnc2c(=O)[nH]cnc21`, the inhibition was -9%.

In the case of `CCCCC(=O)Nc1ccccc1N1CCN(c2ccc(F)cc2)CC1`, the inhibition is -6.3%. Consider `Cc1cccc(-c2nnc(SCC(=O)O)n2Cc2ccccc2)c1`, for which the inhibition was -16.7%.

Turning to `CCCc1cc(C(=O)N2CCCC(CO)(CCCc3ccccc3)C2)n(C)n1` (stereo not given), the inhibition is -5.7%.

For `O=C(CN1C(=O)NC(Cc2c[nH]c3ccccc23)C1=O)Nc1ccccc1C(F)(F)F` (stereo not given), the inhibition is -22.4%. Turning to `Cc1ccc(-n2c(C)nnc2SCC(=O)NC2CC2)cc1`, the inhibition was -12.6%. The same measure for `OCCC#Cc1ccc(CN2CCN(Cc3ccsc3)C(CCO)C2)cc1` (stereo not given): 12.2%; for `CCn1c(C)nc2c1C(=O)c1ccccc1C2=O`: 1.5%.
